Holding throughout (assay): DAPPL (digital affinity profiling via proximity ligation, sequencing); 10 mM Tris-HCl pH 7.5, 50 mM NaCl, 1 mM DTT, 4% glycerol, room temperature, 30 min; GST-TFs on glutathione beads, 16-mer random dsDNA library, 0.1% formaldehyde crosslink after washing; high values mean tight binding
Common to all, as to conditions: protein: recombinant; tags: N-terminal GST; dsDNA, one strand shown

One assay has as its target T1, SPIC (Homo sapiens, UniProt Q8N5J4 1-248).
T1 sequence: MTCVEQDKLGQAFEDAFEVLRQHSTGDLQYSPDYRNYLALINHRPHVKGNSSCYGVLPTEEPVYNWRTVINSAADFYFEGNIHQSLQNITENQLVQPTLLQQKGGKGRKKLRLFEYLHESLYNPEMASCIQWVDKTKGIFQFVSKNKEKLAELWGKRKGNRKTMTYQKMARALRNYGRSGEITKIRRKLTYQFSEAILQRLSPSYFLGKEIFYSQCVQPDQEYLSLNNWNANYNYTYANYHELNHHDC
The method, boiled down: (§1)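 Binding signal is given per hexamer as its read frequency for a factor divided by its frequency in the tag-only sample. GST-fused human transcription factors were expressed in yeast, captured on glutathione beads, barcoded with DNA and pooled with that sample, then incubated with 200 nmole of a 16-mer random double-stranded DNA library in Tris/NaCl/DTT/glycerol buffer for 30 min at room temperature. The pools were then washed, crosslinked, proximity-ligated, amplified by PCR and sequenced on an Illumina NextSeq500.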

A further assay deals with T2, GABPA (Homo sapiens, UniProt Q06546 1-454).
T2 sequence: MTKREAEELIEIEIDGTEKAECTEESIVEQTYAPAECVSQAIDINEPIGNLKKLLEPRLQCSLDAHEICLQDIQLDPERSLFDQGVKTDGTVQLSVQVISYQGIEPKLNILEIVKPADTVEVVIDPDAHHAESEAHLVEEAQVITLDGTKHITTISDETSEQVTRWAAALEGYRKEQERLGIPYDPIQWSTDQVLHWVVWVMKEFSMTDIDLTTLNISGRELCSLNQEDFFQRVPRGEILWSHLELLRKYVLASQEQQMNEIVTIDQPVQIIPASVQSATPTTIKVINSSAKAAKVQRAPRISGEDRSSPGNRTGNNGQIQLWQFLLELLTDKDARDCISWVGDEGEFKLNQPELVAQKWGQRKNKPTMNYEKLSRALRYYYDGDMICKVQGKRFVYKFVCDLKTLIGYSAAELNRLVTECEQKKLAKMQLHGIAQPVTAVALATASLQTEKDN
A digest of the protocol:
as §1

A further assay concerns the target ELF1 (Homo sapiens, UniProt P32519 1-619). A digest of the protocol: as §1
The next assay deals with SPI1 (Homo sapiens, UniProt P17947 1-270). The method, boiled down: as §1
The next assay deals with ELF4 (Homo sapiens, UniProt Q99607 1-663). The method, boiled down:
as §1

A further assay addresses T3, ELF3 (Homo sapiens, UniProt P78545 1-371).
T3 sequence: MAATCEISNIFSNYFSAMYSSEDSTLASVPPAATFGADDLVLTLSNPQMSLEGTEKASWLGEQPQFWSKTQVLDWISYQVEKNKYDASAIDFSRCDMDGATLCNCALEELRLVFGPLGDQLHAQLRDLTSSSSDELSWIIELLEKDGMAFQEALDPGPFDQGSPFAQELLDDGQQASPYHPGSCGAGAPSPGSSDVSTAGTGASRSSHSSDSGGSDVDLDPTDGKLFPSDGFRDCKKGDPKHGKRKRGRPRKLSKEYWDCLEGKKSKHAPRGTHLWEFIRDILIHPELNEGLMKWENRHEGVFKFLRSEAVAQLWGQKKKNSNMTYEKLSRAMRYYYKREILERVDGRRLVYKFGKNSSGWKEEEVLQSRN
The method, boiled down: as §1

A further assay addresses ETV1 (Homo sapiens, UniProt P50549 1-477). The method, boiled down:
as §1

In the next assay the target is T4, ETV7 (Homo sapiens, UniProt Q9Y603 1-341).
T4 sequence: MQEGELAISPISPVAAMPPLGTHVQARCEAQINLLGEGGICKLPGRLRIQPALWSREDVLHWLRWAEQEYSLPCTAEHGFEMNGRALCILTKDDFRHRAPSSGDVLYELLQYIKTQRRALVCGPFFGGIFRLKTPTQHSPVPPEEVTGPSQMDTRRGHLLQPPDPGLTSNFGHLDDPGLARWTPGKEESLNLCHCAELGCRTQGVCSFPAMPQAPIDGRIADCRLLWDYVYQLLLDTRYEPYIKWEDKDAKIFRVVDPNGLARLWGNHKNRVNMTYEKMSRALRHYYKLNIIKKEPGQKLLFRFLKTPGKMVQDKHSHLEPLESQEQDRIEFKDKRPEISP
A digest of the protocol:
as §1

The next assay concerns the target T5, ELF5 (Homo sapiens, UniProt Q9UKW6-2 1-255).
T5 sequence: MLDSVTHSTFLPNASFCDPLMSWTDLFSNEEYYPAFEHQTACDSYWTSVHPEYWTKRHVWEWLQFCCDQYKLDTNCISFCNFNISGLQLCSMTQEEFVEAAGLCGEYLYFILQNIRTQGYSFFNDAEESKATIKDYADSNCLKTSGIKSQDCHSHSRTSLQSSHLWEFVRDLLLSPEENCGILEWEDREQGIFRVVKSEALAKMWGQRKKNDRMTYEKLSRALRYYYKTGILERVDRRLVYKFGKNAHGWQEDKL
The method, boiled down: as §1

For a further assay, the target named is T6, ETV3 (Homo sapiens, UniProt P41162-2 1-143).
T6 sequence: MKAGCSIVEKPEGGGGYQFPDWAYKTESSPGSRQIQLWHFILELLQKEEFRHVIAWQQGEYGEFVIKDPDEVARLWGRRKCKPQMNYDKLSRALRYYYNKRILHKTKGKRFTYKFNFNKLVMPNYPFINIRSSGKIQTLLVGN
A digest of the protocol: as §1

In the next assay the target is ETV6 (Homo sapiens, UniProt P41212 1-452). The method, boiled down:
as §1

The values that follow come from paper PMC7862700, “An all-to-all approach to the identification of sequence-specific readers for epigenetic DNA modifications on cytosine”.

Sequence of ETV6 (P41212 whole entry): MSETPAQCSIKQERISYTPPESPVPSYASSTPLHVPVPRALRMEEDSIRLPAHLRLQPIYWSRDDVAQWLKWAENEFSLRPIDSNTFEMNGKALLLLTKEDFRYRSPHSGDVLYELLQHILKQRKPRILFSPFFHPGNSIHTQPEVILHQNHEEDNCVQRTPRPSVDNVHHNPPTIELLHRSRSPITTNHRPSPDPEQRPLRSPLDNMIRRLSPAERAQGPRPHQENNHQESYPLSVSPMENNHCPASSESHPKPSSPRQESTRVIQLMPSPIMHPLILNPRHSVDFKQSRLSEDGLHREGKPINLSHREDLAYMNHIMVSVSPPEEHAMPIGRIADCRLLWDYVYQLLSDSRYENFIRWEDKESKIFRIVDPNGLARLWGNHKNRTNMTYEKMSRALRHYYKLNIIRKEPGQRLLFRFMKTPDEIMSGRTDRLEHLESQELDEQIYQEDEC
Sequence of ELF1 (P32519 whole entry): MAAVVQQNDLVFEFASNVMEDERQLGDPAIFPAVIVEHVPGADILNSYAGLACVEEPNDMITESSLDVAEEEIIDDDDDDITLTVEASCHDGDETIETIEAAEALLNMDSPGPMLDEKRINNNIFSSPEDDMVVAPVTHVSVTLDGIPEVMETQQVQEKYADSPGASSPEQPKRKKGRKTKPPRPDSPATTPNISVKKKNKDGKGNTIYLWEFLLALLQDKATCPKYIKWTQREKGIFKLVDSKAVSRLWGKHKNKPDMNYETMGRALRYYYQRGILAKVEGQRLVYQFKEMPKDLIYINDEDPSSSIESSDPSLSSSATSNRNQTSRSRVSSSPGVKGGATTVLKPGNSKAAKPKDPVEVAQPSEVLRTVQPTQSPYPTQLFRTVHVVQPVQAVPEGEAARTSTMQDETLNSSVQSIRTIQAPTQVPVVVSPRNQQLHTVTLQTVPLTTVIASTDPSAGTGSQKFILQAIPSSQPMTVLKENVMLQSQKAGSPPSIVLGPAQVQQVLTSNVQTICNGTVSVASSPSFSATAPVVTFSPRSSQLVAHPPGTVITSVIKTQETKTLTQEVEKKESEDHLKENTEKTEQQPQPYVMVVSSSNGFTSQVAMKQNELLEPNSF
Sequence of ETV1 (P50549 whole entry): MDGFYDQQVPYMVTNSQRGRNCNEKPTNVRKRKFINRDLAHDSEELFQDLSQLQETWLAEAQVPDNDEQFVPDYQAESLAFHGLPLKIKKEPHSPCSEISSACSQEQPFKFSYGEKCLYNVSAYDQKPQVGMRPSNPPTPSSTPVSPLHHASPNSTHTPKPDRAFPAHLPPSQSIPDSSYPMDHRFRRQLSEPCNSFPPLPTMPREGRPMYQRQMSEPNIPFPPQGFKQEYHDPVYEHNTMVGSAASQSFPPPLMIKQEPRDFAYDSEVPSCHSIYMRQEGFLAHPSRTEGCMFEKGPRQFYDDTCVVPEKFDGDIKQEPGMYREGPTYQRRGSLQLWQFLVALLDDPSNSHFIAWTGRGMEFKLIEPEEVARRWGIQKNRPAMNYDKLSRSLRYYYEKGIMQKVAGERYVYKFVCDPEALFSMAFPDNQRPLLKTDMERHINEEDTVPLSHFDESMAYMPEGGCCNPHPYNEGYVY
Sequence of ELF4 (Q99607 whole entry): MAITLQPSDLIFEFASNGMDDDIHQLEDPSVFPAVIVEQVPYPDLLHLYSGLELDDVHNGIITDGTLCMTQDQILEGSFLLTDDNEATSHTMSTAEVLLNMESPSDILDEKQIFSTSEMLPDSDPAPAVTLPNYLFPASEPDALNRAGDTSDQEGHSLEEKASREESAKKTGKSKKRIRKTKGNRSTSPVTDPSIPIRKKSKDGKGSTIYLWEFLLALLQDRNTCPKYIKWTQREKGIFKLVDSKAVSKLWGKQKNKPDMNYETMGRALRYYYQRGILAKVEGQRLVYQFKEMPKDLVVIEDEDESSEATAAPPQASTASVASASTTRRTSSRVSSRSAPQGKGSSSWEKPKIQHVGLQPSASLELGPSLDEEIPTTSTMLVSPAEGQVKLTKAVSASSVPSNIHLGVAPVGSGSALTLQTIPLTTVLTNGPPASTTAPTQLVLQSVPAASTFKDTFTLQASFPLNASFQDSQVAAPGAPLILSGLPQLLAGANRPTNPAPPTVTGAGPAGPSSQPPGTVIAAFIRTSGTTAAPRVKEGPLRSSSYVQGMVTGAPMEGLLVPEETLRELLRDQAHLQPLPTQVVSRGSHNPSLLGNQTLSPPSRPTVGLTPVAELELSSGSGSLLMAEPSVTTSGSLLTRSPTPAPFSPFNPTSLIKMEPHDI

As for AGACTC, in the assay with SPIC, the binding signal was 1.06 fold enrichment (6-mer frequency, TF over GST control).
ATGGGA: the binding signal with SPIC is 1.05 fold enrichment (6-mer frequency, TF over GST control).
Same read-out and setting: the same measure for GTTGGC: 1.09 fold enrichment (6-mer frequency, TF over GST control).
On to AACGCG, for which the binding signal was 1.04 fold enrichment (6-mer frequency, TF over GST control) in the assay with GABPA; 1.05 fold enrichment (6-mer frequency, TF over GST control) with ELF1; 1.05 fold enrichment (6-mer frequency, TF over GST control) with SPI1; 1.1 fold enrichment (6-mer frequency, TF over GST control) with SPIC; 1.01 fold enrichment (6-mer frequency, TF over GST control) in the assay with ELF4; 1.02 fold enrichment (6-mer frequency, TF over GST control) with ELF3. The binding signal was 1.04 fold enrichment (6-mer frequency, TF over GST control) with ETV1; 1.02 fold enrichment (6-mer frequency, TF over GST control) with ETV7; 1.03 fold enrichment (6-mer frequency, TF over GST control) with ELF5; 1.1 fold enrichment (6-mer frequency, TF over GST control) with ETV3; 1.01 fold enrichment (6-mer frequency, TF over GST control) with ETV6.
